# Measured values from the supplement of paper PMC8728848.
# The sample as a whole holds a higher share of the strongest signals than the screen did.
# Assays:
# Test in all cases: glycan array binding signal (z-score within array); higher = stronger binding
# Gal6S(b1-4)Glc = settings: glycan notation: IUPAC condensed, linker removed
# How it was run: (§1)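 The binding signal is a Z-score computed within each array. Data were drawn from 3228 arrays in the Consortium for Functional Glycomics database, restricted to those with a known protein sequence. Scores were averaged over arrays of the same protein sequence at different concentrations or buffers, and over linkers, and negative values can be taken as non-binding.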
# GalNAc(a1-3)Gal = settings: glycan notation: IUPAC condensed, linker removed
# How it was run: as §1
# [1] = test system: GlcNAc(a1-3)Gal(b1-4)GlcNAc; settings: glycan notation: IUPAC condensed, linker removed
# How it was run: as §1
# GalNAc(b1-6)GalNAc = settings: glycan notation: IUPAC condensed, linker removed; mutation: R125K
# How it was run: as §1
# [2] = test system: GlcNAc(a1-4)Gal(b1-4)GlcNAc(b1-3)Gal(b1-4)Glc; settings: glycan notation: IUPAC condensed, linker removed
# How it was run: as §1
# GalNAc(a1-3)GalNAc = settings: glycan notation: IUPAC condensed, linker removed
# How it was run: as §1
# GalNAc(b1-3)GalNAc = settings: glycan notation: IUPAC condensed, linker removed
# How it was run: as §1
# [3] = test system: GalNAc(b1-3)Gal(a1-4)Gal(b1-4)GlcNAc; settings: glycan notation: IUPAC condensed, linker removed
# How it was run: as §1
# [4] = test system: GlcNAc(a1-4)Gal(b1-4)GlcNAc(b1-3)Gal(b1-4)GlcNAc; settings: glycan notation: IUPAC condensed, linker removed
# How it was run: as §1
# [5] = test system: GalNAc(b1-4)GlcNAc(b1-2)Man(a1-3)[GalNAc(b1-4)GlcNAc(b1-2)Man(a1-6)]Man(b1-4)GlcNAc(b1-4)GlcNAc; settings: glycan notation: IUPAC condensed, linker removed
# How it was run: as §1
# [6] = test system: GlcNAc(a1-4)Gal(b1-4)GlcNAc(b1-3)Gal(b1-4)[Fuc(a1-3)]GlcNAc(b1-3)Gal(b1-4)[Fuc(a1-3)]GlcNAc; settings: glycan notation: IUPAC condensed, linker removed
# How it was run: as §1
# [7] = test system: Glc(a1-4)Glc(a1-4)Glc(a1-4)Glc; settings: glycan notation: IUPAC condensed, linker removed
# How it was run: as §1
# [8] = test system: Glc(a1-6)Glc(a1-6)Glc(a1-6)Glc; settings: glycan notation: IUPAC condensed, linker removed
# How it was run: as §1
# Glc(a1-6)Glc(a1-6)Glc = settings: glycan notation: IUPAC condensed, linker removed
# How it was run: as §1
# [9] = test system: GlcNAc(a1-4)Gal(b1-4)GlcNAc(b1-3)Gal(b1-4)GlcNAc(b1-3)Gal(b1-4)GlcNAc; settings: glycan notation: IUPAC condensed, linker removed
# How it was run: as §1
# Glc(a1-4)Glc = settings: glycan notation: IUPAC condensed, linker removed
# How it was run: as §1
# Glc(b1-6)Glc = settings: glycan notation: IUPAC condensed, linker removed
# How it was run: as §1
# Glc(b1-4)Glc = settings: glycan notation: IUPAC condensed, linker removed
# How it was run: as §1
# GlcA(b1-3)Gal = settings: glycan notation: IUPAC condensed, linker removed
# How it was run: as §1
# GlcA(b1-3)GlcNAc = settings: glycan notation: IUPAC condensed, linker removed
# How it was run: as §1
# Chain of wLAT-1A (Homo sapiens), Q01650 (Q01650 whole entry): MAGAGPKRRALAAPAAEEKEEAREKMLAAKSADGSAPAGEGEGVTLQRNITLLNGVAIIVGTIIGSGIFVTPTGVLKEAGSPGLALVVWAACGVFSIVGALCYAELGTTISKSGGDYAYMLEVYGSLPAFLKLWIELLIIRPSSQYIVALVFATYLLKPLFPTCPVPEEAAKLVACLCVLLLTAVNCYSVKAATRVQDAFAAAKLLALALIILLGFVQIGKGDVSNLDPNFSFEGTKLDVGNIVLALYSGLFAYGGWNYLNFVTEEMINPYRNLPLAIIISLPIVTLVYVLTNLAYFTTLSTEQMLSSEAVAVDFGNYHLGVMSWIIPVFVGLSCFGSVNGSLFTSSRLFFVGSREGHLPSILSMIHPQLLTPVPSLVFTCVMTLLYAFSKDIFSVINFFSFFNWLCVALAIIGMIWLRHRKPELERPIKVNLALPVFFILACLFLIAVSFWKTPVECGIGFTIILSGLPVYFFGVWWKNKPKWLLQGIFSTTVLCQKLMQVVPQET
# Chain of 6RG (Lolium perenne), B9U140 (B9U140 entry or part of it): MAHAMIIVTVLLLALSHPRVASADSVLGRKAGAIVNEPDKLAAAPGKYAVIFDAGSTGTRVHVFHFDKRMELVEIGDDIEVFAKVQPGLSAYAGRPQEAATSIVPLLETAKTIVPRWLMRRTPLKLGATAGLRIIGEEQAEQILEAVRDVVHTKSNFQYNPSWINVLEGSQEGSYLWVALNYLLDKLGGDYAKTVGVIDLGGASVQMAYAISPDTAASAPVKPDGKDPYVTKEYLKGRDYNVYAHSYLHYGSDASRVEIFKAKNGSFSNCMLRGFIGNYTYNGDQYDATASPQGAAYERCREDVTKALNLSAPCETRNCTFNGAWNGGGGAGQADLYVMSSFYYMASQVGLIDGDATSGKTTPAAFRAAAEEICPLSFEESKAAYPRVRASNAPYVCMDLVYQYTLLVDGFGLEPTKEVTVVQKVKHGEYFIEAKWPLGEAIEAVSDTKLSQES
# Chain of Neurocan (Homo sapiens), O14594 (O14594 other isoform, or with tags, fused parts or gaps): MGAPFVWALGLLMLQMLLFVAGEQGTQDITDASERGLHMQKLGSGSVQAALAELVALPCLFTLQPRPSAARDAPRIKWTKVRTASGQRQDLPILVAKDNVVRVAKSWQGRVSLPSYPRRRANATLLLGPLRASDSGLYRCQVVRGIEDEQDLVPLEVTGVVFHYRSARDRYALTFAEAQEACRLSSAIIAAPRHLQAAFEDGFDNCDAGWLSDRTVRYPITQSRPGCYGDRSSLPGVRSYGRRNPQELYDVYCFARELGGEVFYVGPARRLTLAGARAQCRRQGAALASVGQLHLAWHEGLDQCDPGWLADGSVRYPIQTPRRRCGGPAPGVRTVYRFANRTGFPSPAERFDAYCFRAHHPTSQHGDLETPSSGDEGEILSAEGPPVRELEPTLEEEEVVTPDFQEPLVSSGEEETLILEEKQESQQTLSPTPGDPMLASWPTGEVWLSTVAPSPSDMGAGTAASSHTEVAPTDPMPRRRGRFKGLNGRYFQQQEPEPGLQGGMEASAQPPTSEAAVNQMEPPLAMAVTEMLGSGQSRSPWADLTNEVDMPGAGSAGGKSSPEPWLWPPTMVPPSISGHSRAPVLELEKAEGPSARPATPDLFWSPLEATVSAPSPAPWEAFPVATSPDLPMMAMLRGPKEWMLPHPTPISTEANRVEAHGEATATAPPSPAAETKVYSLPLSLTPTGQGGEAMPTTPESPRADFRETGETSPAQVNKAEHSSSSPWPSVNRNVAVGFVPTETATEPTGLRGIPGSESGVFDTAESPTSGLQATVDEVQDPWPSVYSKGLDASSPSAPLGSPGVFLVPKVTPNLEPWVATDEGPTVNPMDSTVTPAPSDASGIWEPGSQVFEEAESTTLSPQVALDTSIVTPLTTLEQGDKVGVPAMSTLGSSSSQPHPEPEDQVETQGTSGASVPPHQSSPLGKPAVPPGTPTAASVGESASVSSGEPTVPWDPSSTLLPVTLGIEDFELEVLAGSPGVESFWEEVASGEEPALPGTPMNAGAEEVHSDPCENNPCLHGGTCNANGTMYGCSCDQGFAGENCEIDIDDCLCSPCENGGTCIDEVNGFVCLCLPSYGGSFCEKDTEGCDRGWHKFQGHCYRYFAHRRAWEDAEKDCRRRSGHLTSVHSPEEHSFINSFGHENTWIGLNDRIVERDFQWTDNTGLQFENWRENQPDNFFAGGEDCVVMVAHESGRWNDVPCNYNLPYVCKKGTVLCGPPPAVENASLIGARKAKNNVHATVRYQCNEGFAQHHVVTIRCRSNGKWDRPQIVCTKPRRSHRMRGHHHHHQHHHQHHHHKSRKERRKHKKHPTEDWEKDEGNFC
# Chain of CHI3L1 (Homo sapiens), P36222 (P36222 whole entry): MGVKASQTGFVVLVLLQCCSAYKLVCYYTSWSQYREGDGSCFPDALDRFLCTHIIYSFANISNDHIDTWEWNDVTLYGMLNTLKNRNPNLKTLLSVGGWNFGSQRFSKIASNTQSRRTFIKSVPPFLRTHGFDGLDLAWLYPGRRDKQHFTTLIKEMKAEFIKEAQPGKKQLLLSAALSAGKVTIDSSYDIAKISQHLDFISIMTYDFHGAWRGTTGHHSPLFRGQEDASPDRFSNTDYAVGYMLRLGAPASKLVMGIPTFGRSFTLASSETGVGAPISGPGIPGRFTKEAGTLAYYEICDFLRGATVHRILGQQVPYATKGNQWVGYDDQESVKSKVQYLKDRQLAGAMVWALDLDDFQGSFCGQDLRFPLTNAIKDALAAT
# Chain of PILRb (Mus musculus), Q2YSF2 (Q2YSF2 entry or part of it): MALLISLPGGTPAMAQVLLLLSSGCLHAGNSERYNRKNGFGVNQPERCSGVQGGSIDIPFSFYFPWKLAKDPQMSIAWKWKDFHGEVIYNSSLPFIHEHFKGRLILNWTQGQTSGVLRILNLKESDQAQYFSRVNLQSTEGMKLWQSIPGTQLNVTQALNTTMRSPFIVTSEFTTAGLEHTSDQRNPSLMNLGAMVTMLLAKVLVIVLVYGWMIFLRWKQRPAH
# Chain of Aggrecan (Rattus norvegicus), NP_071526 (chain, as listed by the source): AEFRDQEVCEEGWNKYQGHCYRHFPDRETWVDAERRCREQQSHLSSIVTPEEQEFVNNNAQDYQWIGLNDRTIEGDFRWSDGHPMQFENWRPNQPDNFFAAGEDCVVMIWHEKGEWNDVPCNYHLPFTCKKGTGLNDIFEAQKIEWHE
# Chain of C3b (Homo sapiens), P01024 (P01024 23-667): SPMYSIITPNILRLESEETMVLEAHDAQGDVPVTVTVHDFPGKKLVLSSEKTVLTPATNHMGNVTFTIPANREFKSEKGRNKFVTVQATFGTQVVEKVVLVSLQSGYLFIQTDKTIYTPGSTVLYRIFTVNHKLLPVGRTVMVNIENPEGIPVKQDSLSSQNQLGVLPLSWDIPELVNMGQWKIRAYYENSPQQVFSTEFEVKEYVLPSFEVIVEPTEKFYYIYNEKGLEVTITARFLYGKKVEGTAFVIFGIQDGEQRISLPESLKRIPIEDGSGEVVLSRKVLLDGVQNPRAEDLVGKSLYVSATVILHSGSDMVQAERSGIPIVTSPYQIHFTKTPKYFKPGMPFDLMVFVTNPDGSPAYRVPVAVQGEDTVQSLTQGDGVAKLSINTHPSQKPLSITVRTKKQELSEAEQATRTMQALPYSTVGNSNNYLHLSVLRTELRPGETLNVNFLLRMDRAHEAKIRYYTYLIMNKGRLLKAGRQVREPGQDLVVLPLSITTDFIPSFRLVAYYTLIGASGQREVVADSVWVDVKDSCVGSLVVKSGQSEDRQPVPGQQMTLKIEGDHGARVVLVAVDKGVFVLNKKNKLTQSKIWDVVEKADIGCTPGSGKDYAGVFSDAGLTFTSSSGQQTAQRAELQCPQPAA
# Chain of PILRa (Mus musculus), Q2YSF3 (Q2YSF3 entry or part of it): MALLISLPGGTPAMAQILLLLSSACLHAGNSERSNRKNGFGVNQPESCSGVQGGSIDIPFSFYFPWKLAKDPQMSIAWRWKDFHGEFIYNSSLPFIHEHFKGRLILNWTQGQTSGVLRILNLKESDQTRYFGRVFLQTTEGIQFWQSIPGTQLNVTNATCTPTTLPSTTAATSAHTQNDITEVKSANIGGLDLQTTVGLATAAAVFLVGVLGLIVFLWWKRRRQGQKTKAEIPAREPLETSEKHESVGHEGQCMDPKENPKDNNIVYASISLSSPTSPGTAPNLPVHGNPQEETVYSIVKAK
# Chain of CHT (Homo sapiens) (chain, as listed by the source): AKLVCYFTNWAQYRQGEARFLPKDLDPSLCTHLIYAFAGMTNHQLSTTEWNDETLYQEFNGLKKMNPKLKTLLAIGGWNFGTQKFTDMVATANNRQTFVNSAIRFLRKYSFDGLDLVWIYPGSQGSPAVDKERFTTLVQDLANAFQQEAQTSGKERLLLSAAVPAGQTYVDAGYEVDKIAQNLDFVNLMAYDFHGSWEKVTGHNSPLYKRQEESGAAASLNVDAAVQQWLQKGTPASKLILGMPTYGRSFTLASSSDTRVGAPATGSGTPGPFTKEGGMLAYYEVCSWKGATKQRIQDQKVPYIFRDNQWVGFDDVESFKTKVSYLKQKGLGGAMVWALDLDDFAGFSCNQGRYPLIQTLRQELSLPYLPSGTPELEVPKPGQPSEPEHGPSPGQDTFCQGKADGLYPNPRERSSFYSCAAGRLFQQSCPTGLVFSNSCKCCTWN
# Chain of Avaren (Actinomycete K97) (chain, as listed by the source): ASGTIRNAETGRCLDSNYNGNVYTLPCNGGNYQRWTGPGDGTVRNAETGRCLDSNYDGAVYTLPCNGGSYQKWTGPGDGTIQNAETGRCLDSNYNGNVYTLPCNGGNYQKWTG
# Chain of Regenerating Gene IV (Homo sapiens), Q9BYZ8 (Q9BYZ8 whole entry, looked up): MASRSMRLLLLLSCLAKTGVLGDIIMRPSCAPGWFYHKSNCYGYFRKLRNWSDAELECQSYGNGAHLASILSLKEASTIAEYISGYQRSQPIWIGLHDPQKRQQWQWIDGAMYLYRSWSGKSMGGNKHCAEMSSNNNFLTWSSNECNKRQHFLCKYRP
substance,measurement,setting,value
"6RG (Lolium perenne), B9U140",glycan array binding signal (z-score),Gal6S(b1-4)Glc,0.084
same,glycan array binding signal (z-score),GalNAc(a1-3)Gal,-0.395
same,glycan array binding signal (z-score),[1],-0.228
"HARE (Homo sapiens), Q8WWQ8",glycan array binding signal (z-score),Gal6S(b1-4)Glc,0.81
"Siglec-8 (Homo sapiens), Q9NYZ4",glycan array binding signal (z-score),Gal6S(b1-4)Glc; mutation: R125K,0.06
same,glycan array binding signal (z-score),GalNAc(b1-6)GalNAc,-0.055
same,glycan array binding signal (z-score),[2],-0.267
"wLAT-1A (Homo sapiens), Q01650",glycan array binding signal (z-score),GalNAc(a1-3)GalNAc,6.65
same,glycan array binding signal (z-score),GalNAc(a1-3)Gal,3.46
same,glycan array binding signal (z-score),GalNAc(b1-3)GalNAc,1.87
MpAFP RI GFP (Marinomonas primoryensis),glycan array binding signal (z-score),GalNAc(a1-3)GalNAc,-0.566
"PILRb (Mus musculus), Q2YSF2",glycan array binding signal (z-score),[3],-0.074
same,glycan array binding signal (z-score),GalNAc(b1-3)GalNAc,0.288
same,glycan array binding signal (z-score),[4],0.156
"Aggrecan (Rattus norvegicus), NP_071526",glycan array binding signal (z-score),[5],0.017
same,glycan array binding signal (z-score),[6],0.828
"CHI3L1 (Homo sapiens), P36222",glycan array binding signal (z-score),[7],0.48
same,glycan array binding signal (z-score),[8],1.01
same,glycan array binding signal (z-score),Glc(a1-6)Glc(a1-6)Glc,-0.073
same,glycan array binding signal (z-score),[9],-0.129
"C3b (Homo sapiens), P01024",glycan array binding signal (z-score),Glc(a1-4)Glc,-0.67
same,glycan array binding signal (z-score),Glc(b1-6)Glc,3.33
Avaren (Actinomycete K97),glycan array binding signal (z-score),[8],-0.14
"PILRa (Mus musculus), Q2YSF3",glycan array binding signal (z-score),Glc(a1-6)Glc(a1-6)Glc,-0.233
same,glycan array binding signal (z-score),Glc(b1-6)Glc,-0.169
"Regenerating Gene IV (Homo sapiens), Q9BYZ8",glycan array binding signal (z-score),Glc(b1-4)Glc,5.46
"Neurocan (Homo sapiens), O14594",glycan array binding signal (z-score),GlcA(b1-3)Gal,0.453
same,glycan array binding signal (z-score),GlcA(b1-3)GlcNAc,10.5
same,glycan array binding signal (z-score),[2],-0.326
same,glycan array binding signal (z-score),[6],4.73
CHT (Homo sapiens),glycan array binding signal (z-score),"[1]; mutation: D138V, E140I",-0.189
